# From ChEMBL document CHEMBL3988442, “University of Dundee, Small-Polar-MMV Screening Library” (2021)
# The whole screen tested about 69,000 compounds, of which about 1,000 (1.4%) showed an effect of 50% or more. This excerpt belongs to a sample that is enriched for strong results.
# Tested on: Leishmania donovani
# Assay: Leishmania intramacrophage assay
# Type: functional, organism-based
# Set-up: scale not given: in the data most compounds retested in dose-response had high values
smiles,measurement,setting,value
OC1(CN2CCCC2)COCCN(c2nccs2)C1 (configuration not stated),Percent Effect,"30.3 µM, […]",-9.416%
COCC1CN(S(=O)(=O)N(C)C)Cc2cnn(CC3CCCC3)c21.O=C(O)C(F)(F)F (configuration not stated),Percent Effect,"30.3 µM, […]",-10.54%
Cc1ccc(F)c(NC(=O)CCC(=O)N(C)Cc2cc(C3CC3)[nH]n2)c1,Percent Effect,"30.3 µM, […]",5.303%
COc1ccccc1CC(=O)NC(CC(=O)O)c1ccc(C)cc1 (configuration not stated),Percent Effect,"30.3 µM, […]",-0.7929%
COc1ccccc1Oc1ncccc1CNC(=O)CN1CCCC1=O,Percent Effect,"30.3 µM, […]",15.35%
Cc1cc(NC(=O)NCc2cccnc2OC(C)C)no1,Percent Effect,"30.3 µM, […]",23.81%
O=C(O)C(F)(F)F.O=C(O)C(F)(F)F.c1ccc(CN2CCc3nnc(CN4CCCCC4)n3CC2)nc1,Percent Effect,"30 µM, 30.03 µM",-31.83%
CCc1cc(N2C[C@H](C3CC3)[C@@H](N)C2)nc(N2CCOCC2)n1,Percent Effect,"30.3 µM, […]",29.17%
N[C@H]1CN(Cc2cnc(N3CCCC3)nc2)C[C@@H]1C1CC1,Percent Effect,"30.3 µM, […]",17.06%
CCc1cc(N2C[C@H](C3CC3)[C@@H](N)C2)nc(N2CCCC2)n1,Percent Effect,"30.3 µM, […]",72.46%
Cc1cc(N2C[C@H](C3CC3)[C@@H](N)C2)nc(N2CCCCC2)n1,Percent Effect,"30.3 µM, […]",55.81%
CNc1cc(C)nc(N2C[C@H](NC(=O)C3CCOCC3)[C@@H](C3CC3)C2)n1,Percent Effect,"30.3 µM, […]",-19.84%
CNc1cc(C)nc(N2C[C@H](C3CC3)[C@@H](N)C2)n1,Percent Effect,"30.3 µM, […]",66.39%
CNc1cc(C)nc(N2C[C@@H](C(=O)O)[C@H](C3CC3)C2)n1,Percent Effect,"30.3 µM, […]",1.34%
CC(C)Oc1cc(N2C[C@H](C3CC3)[C@@H](N)C2)nc(N)n1,Percent Effect,"30.3 µM, […]",15.53%
Cc1cc(C)nc(N2CCC(OCCN3CCCCC3)C2)n1 (configuration not stated),Percent Effect,"30.3 µM, […]",-14.11%
Nc1cc2c(nn1)CCN(C(=O)c1ccc(-c3ccco3)[nH]c1=O)C2,Percent Effect,"30.3 µM, […]",9.211%
O=c1cc(C2CCNCC2)nc(CCCc2ccccc2)[nH]1,Percent Effect,"30.3 µM, […]",27.29%
Cc1cc(NC(=O)CN2CCn3c(nnc3C(C)C)C2)n(C)n1,Percent Effect,30 µM,-15.63%
Cc1nsc(N2CCCN(C(=O)NCc3cc(C)on3)CC2)n1,Percent Effect,"30.3 µM, […]",8.411%
CN(CCNc1ncc2c(n1)CCN2c1ccccc1)S(C)(=O)=O,Percent Effect,"30.3 µM, […]",14.06%
Cc1cnn(CCC(=O)N2CCCC(c3cc(C(N)=O)[nH]n3)C2)c1 (configuration not stated),Percent Effect,"30 µM, 30.03 µM",2.466%
COc1ccccc1CC(=O)N1CCC(OCc2cccnc2)CC1,Percent Effect,"30.3 µM, […]",5.945%
CN1C[C@@H](N)C[C@H]1C(=O)N1CCC(Cc2ccc(F)cc2)CC1,Percent Effect,"30.3 µM, […]",8.715%
Cc1ccccc1SC1CCN(C(=O)[C@H]2[C@@H]3CNC[C@@H]32)CC1,Percent Effect,"30.3 µM, […]",68.53%
Cc1ccccc1SC1CCN(C(=O)C2CNCC(=O)N2)CC1 (configuration not stated),Percent Effect,"30.3 µM, […]",24.39%
Cc1ccccc1SC1CCN(C(=O)[C@@H]2C[C@@H](N)CN2)CC1,Percent Effect,"30.3 µM, […]",56.56%
Cc1ccccc1SC1CCN(C(=O)CCCS(N)(=O)=O)CC1,Percent Effect,"30.3 µM, […]",28.86%
Cc1ccccc1SC1CCN(C(=O)C2CNC(=O)N2)CC1 (configuration not stated),Percent Effect,"30.3 µM, […]",-12.93%
Cc1nc[nH]c1C(=O)N1CC[C@@H](NC(=O)c2ccccn2)[C@H](O)C1,Percent Effect,"30.3 µM, […]",11.08%
COCC1CC2(CCN(Cc3nccn3C)CC2)CN1c1ncccn1.O=C(O)C(F)(F)F (configuration not stated),Percent Effect,"30.3 µM, […]",11.88%
CC(=O)c1c(C)nn(CC(=O)N2CCCC2c2ccc(C(N)=O)s2)c1C (configuration not stated),Percent Effect,"30.3 µM, […]",42.8%
Cc1n[nH]c2ncc(CNC3CCCN(c4ncccn4)C3)cc12.Cl (configuration not stated),Percent Effect,"30.3 µM, […]",15.17%
Cc1cnc(N2CCn3c(CN4CCOCC4)nnc3C2)nc1.O=C(O)C(F)(F)F,Percent Effect,"30.3 µM, […]",30.81%
COC(=O)CNC(=O)Cn1ccc2ccc(F)cc21,Percent Effect,"30.3 µM, […]",14.64%
Cc1cc(Cl)cc(C)c1CNC1CCN(CC(=O)N(C)C)CC1,Percent Effect,"30.3 µM, […]",66.45%
CC(NC1CCN(CC(=O)N(C)C)CC1)c1cnn(C(C)C)c1 (configuration not stated),Percent Effect,"30.3 µM, […]",-44.29%
Cc1nc(-c2c(C)noc2C)cc(C2CCN(CC(=O)N(C)C)CC2)n1,Percent Effect,"30.3 µM, […]",31.09%
CC(C)Oc1cc(N2CCC(C(N)=O)CC2)nc(N)n1,Percent Effect,"30.3 µM, […]",14.18%
COc1ccc(C2CCCN2C(=O)c2cc3c([nH]c2=O)CCC3)cc1 (configuration not stated),Percent Effect,"30 µM, 30.03 µM",22.34%
O=C1CC2(CCSC2)C(=O)N1Cc1coc(-c2ccccc2)n1 (configuration not stated),Percent Effect,"30.3 µM, […]",4.889%
CNC(=O)N1CCCCC1CCNS(C)(=O)=O (configuration not stated),Percent Effect,"30.3 µM, […]",6.391%
Cc1nn(C)c(N(C)C)c1CNCc1ccccc1Cn1cncn1,Percent Effect,"30 µM, 30.03 µM",20.9%
Cc1ccc(C(C(=O)O)N2CCCN(Cc3ccccn3)CC2)c(F)c1 (configuration not stated),Percent Effect,"30.3 µM, […]",23.66%
Cc1cc(F)c(C(C(=O)O)N2CCN(Cc3ccccn3)CC2)cc1Cl (configuration not stated),Percent Effect,"30.3 µM, […]",5.04%
O=C(O)C(c1ccc(Cl)c(F)c1)N1CCN(Cc2ccccn2)CC1 (configuration not stated),Percent Effect,"30.3 µM, […]",61.2%
COCCC(=O)N1CCCC1c1nccc(C)n1 (configuration not stated),Percent Effect,"30.3 µM, […]",11.84%
Cl.Fc1cccc(CN2CCC(c3cc4ncccc4cn3)CC2)c1F,Percent Effect,"30.3 µM, […]",51.12%
Fc1cc(F)cc(CN2CCC(c3cc4ncccc4cn3)CC2)c1,Percent Effect,"30.3 µM, […]",29.54%
Cl.Fc1ccc(F)c(CN2CCC(c3cc4ncccc4cn3)CC2)c1,Percent Effect,"30.3 µM, […]",33.05%
Cn1nnnc1SCC(=O)N1CCN(C(=O)C2CC2c2cccs2)CC1 (configuration not stated),Percent Effect,"30.3 µM, […]",-0.756%
Cc1cnn(CCNCC(O)c2ccc3c(c2)OCCO3)c1 (configuration not stated),Percent Effect,"30.3 µM, […]",-28.04%
CN1CCN([C@@H]2CCN(Cc3ccc4cc(F)ccc4n3)C[C@H]2O)CC1,Percent Effect,"30.3 µM, […]",33.38%
CN1CCN([C@@H]2CCN(CC3=Cc4cc(Cl)ccc4OC3)C[C@H]2O)CC1,Percent Effect,"30.3 µM, […]",96.13%
O[C@@H]1CN(CC2=Cc3cc(Cl)ccc3OC2)CC[C@H]1N1CCCCCC1,Percent Effect,"30.3 µM, […]",44.96%
Cc1c(O)cccc1C(=O)N1CCCC2(C1)C(=O)N(C)c1ccccc12 (configuration not stated),Percent Effect,"30.3 µM, […]",10.13%
CN1C(=O)C2(CCCN(C(=O)c3cccnc3O)C2)c2ccccc21 (configuration not stated),Percent Effect,"30.3 µM, […]",4.492%
CNc1ncccc1C(=O)N1CCCC2(C1)C(=O)N(C)c1ccccc12 (configuration not stated),Percent Effect,"30.3 µM, […]",63.07%
O=C(NCC1(O)CCOc2ccccc21)Nc1ccccc1 (configuration not stated),Percent Effect,"30.3 µM, […]",35.58%
COCCN(C)C[C@@H]1CN(C(=O)c2cccc(C#N)c2)C[C@@H]1CO,Percent Effect,"30.3 µM, […]",-5.773%
COCCN(C)C[C@@H]1CN(C(=O)c2cccc(Cl)c2)C[C@@H]1CO,Percent Effect,"30.3 µM, […]",-8.073%
CN(CCO)C[C@@H]1CN(C(=O)c2cccc(OC(F)F)c2)C[C@@H]1CO,Percent Effect,"30.3 µM, […]",59.47%
